Measurements from the supplement of paper PMC10849652.
The full data set covers some 7,900 targets. This sample favours those with a hit. About 0.6% of all pairs of compound and target were hits.

Legend:
Experiment in all cases: log2 fold change, soluble protein after heating vs DMSO (PISA); higher = thermal stabilisation; K562 cells, 10 uM, 30 min; active = over 0.2 and 3.5 SD of the protein, either way, in both replicates (recomputed)
bafetinib = compound: Cc1ccc(NC(=O)c2ccc(CN3CC[C@H](N(C)C)C3)c(C(F)(F)F)c2)cc1Nc1nccc(-c2cncnc2)n1 [bafetinib]
In short: (§1)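 K562 cells (2×10^6 cells/mL) were treated with 10 μM compound for 30 min, and aliquots were heated for 3 min over 48°C-58°C. Pooled aliquots were extracted in PBS with 0.5% NP-40 at 4°C, and the supernatant after 21,000xg for 90 min was measured by TMTpro 16plex LC-MS/MS with channel sums equalised. Reported thermal stability, relative to control samples and from duplicates, is a log2 fold change.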

[1] = compound: Cc1cccc(CC(=O)N2CCc3c2ccc(-c2cn(C)c4ncnc(N)c24)c3F)n1
In short: as §1

nilotinib = compound: Cc1cn(-c2cc(NC(=O)c3ccc(C)c(Nc4nccc(-c5cccnc5)n4)c3)cc(C(F)(F)F)c2)cn1 [nilotinib]
In short: as §1

[2] = compound: Cc1nc(Nc2n[nH]c3c2CN(C(=O)N[C@H](CN(C)C)c2ccccc2)C3(C)C)c2sccc2n1
In short: as §1

dasatinib = compound: Cc1nc(Nc2ncc(C(=O)Nc3c(C)cccc3Cl)s2)cc(N2CCN(CCO)CC2)n1 [dasatinib]
In short: as §1

[3] = compound: Cc1ncc(-c2ccnc(Nc3ccc(S(C)(=O)=O)cc3)n2)n1C(C)C
In short: as §1

[4] = compound: Cn1cc(-c2ccc3c(c2)CCN3C(=O)Cc2cccc(C(F)(F)F)c2)c2c(N)ncnc21
In short: as §1

[5] = compound: Cn1cc(-c2ccc3nnc(C(F)(F)c4ccc5ncccc5c4)n3n2)cn1
In short: as §1

tipifarnib = compound: Cn1cncc1[C@@](N)(c1ccc(Cl)cc1)c1ccc2c(c1)c(-c1cccc(Cl)c1)cc(=O)n2C [tipifarnib]
In short: as §1

mubritinib = compound: FC(F)(F)c1ccc(/C=C/c2nc(COc3ccc(CCCCn4ccnn4)cc3)co2)cc1 [mubritinib]
In short: as §1

[6] = compound: NC(=O)Nc1cc(-c2cccc(F)c2)sc1C(=O)N[C@H]1CCCNC1
In short: as §1

[7] = compound: NC(=O)c1cnc(N[C@@H]2CCCC[C@@H]2N)nc1Nc1cccc(-n2nccn2)c1
In short: as §1

[8] = compound: NC1(c2ccc(-c3nc4ccn5c(=O)[nH]nc5c4cc3-c3ccccc3)cc2)CCC1
In short: as §1

[9] = compound: NCC(=O)Nc1ccc(-n2nc(C(F)(F)F)cc2-c2ccc3c(ccc4ccccc43)c2)cc1
In short: as §1

entinostat = compound: Nc1ccccc1NC(=O)c1ccc(CNC(=O)OCc2cccnc2)cc1 [entinostat]
In short: as §1

vorinostat = compound: O=C(CCCCCCC(=O)Nc1ccccc1)NO [vorinostat]
In short: as §1

citarinostat = compound: O=C(CCCCCCNC(=O)c1cnc(N(c2ccccc2)c2ccccc2Cl)nc1)NO [citarinostat]
In short: as §1

silmitasertib = compound: O=C(O)c1ccc2c(c1)nc(Nc1cccc(Cl)c1)c1ccncc12 [silmitasertib]
In short: as §1

[10] = compound: O=C1NC(=O)C(c2cnc3ccccn23)=C1c1cn2c3c(cc(F)cc13)CN(C(=O)N1CCCCC1)CC2
In short: as §1

[11] = compound: c1cc(OCCN2CCCCC2)cc(-c2n[nH]c3ccc(-c4nnc[nH]4)cc23)c1
In short: as §1

Measured: log2 fold change

FAM117A (UniProt Q9C073)
active: silmitasertib -0.422 | [11] -0.251
inactive: bafetinib -0.021 | [1] 0.004 | nilotinib -0.047 | [2] -0.083 | dasatinib -0.046 | [3] -0.018 | [4] 0.016 | [5] 0.032 | tipifarnib 0.039 | mubritinib 0.024 | [6] -0.135 | [7] 0 | [8] -0.05 | [9] -0.03 | entinostat 0.046 | vorinostat -0.011 | citarinostat 0.043 | [10] 0.038

DYNC1LI2 (UniProt O43237)
inactive: bafetinib -0.041 | [1] -0.004 | nilotinib 0.109 | [2] 0.015 | dasatinib -0.068 | [3] 0.125 | [4] -0.184 | [5] 0.052 | tipifarnib -0.01 | mubritinib 0.024 | [6] 0.093 | [7] -0.021 | [8] 0.206 | [9] -0.075 | entinostat -0.026 | vorinostat 0.075 | citarinostat -0.101 | silmitasertib 0.214 | [10] 0.158 | [11] -0.108

DHRS3 (UniProt O75911)
Chain of UniProt O75911 (O75911 whole entry, looked up): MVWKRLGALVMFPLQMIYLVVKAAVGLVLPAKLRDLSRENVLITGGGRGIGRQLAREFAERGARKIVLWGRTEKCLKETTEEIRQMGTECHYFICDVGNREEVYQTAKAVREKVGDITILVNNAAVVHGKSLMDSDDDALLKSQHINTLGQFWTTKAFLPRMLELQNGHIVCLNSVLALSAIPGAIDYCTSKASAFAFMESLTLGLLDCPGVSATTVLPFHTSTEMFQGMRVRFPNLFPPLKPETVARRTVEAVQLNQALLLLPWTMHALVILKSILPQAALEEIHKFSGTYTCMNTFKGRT
inactive: bafetinib 0.027 | [1] 0.017 | nilotinib 0.101 | [2] -0.031 | dasatinib 0.188 | [3] -0.025 | [5] 0.164 | tipifarnib 0.012 | mubritinib 0.081 | [6] -0.032 | [7] -0.047 | [8] -0.081 | [9] -0.06 | entinostat 0.05 | vorinostat -0.084 | citarinostat 0.024 | silmitasertib 0.009 | [10] 0.046 | [11] -0.06
active: [4] 0.323

E2F4 (UniProt Q16254)
Chain of UniProt Q16254 (Q16254 whole entry, looked up): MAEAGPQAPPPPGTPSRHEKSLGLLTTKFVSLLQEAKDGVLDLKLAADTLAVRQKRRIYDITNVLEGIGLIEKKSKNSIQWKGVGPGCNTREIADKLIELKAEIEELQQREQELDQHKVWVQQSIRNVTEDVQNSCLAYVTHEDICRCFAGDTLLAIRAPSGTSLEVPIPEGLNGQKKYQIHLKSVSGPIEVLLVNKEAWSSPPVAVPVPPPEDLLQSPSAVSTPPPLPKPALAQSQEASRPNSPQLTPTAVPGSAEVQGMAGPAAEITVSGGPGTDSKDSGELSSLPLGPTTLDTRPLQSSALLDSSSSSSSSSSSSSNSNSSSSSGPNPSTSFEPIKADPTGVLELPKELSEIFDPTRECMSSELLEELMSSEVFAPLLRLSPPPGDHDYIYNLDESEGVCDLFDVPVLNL
inactive: bafetinib -0.053 | [1] -0.026 | nilotinib -0.016 | [2] -0.141 | dasatinib -0.095 | [3] 0.012 | [4] -0.007 | [5] -0.006 | tipifarnib -0.009 | mubritinib 0.01 | [6] 0.004 | [7] -0.052 | [8] -0.105 | [9] -0.032 | entinostat 0.016 | vorinostat -0.052 | citarinostat 0.067 | silmitasertib 0.001 | [10] 0.015 | [11] 0.005

DOHH (UniProt Q9BU89)
active: bafetinib 0.653
inactive: [1] 0.008 | nilotinib 0.035 | [2] -0.169 | dasatinib 0.013 | [3] -0.054 | [4] -0.089 | [5] 0.022 | tipifarnib 0.014 | mubritinib 0.03 | [6] 0.043 | [7] 0.056 | [8] 0.278 | [9] 0.009 | entinostat -0.106 | vorinostat -0.04 | citarinostat 0.017 | silmitasertib 0.047 | [10] 0.153 | [11] 0.283

DHX16 (UniProt O60231)
Chain of UniProt O60231 (O60231 whole entry, looked up): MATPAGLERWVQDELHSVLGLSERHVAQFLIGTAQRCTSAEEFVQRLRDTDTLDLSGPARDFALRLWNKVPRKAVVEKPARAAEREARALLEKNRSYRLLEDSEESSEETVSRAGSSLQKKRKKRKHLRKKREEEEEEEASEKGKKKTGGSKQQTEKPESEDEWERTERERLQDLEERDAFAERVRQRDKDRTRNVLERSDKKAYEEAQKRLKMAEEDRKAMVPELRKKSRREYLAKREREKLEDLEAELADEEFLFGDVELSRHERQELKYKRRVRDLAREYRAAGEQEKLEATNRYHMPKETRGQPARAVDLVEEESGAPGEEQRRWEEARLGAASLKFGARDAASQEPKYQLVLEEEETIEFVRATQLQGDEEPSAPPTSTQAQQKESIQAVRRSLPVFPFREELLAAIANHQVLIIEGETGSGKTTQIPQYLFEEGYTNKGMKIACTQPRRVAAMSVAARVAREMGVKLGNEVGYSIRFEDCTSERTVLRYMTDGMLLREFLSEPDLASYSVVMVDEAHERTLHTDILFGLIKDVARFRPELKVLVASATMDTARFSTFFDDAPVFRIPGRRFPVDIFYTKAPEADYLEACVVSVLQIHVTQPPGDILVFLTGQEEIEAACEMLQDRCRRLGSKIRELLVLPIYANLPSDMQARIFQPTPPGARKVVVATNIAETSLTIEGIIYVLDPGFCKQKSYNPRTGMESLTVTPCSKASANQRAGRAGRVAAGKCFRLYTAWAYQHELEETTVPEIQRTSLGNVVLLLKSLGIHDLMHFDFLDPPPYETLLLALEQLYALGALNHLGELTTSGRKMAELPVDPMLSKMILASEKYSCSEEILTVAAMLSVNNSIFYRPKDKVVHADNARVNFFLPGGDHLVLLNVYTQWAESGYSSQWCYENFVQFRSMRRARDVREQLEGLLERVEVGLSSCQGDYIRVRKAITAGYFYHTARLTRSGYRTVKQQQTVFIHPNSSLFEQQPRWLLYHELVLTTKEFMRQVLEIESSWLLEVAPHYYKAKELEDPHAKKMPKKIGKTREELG
inactive: bafetinib 0.001 | [1] 0.044 | nilotinib -0.031 | [2] 0.019 | dasatinib -0.095 | [3] -0.006 | [4] 0.059 | [5] 0.002 | tipifarnib -0.04 | mubritinib 0.147 | [6] 0.005 | [7] 0.018 | [8] -0.021 | [9] -0.044 | entinostat 0.013 | vorinostat 0.001 | citarinostat 0.049 | silmitasertib -0.142 | [10] -0.012 | [11] -0.041

DMXL1 (UniProt Q9Y485)
inactive: bafetinib -0.14 | [1] -0.034 | nilotinib -0.002 | [2] 0.018 | dasatinib -0.099 | [3] -0.012 | [4] 0.021 | [5] 0.021 | tipifarnib -0.035 | mubritinib -0.053 | [6] -0.026 | [7] -0.075 | [8] -0.052 | [9] -0.015 | entinostat 0.033 | vorinostat 0.069 | citarinostat 0.005 | silmitasertib 0.04 | [10] -0.007 | [11] -0.071

CTSZ (UniProt Q9UBR2)
inactive: [1] -0.027 | nilotinib 0.028 | [2] -0.146 | dasatinib 0.054 | [3] -0.022 | [4] 0.058 | [5] 0.022 | tipifarnib 0.052 | mubritinib 0.033 | [6] -0.029 | [7] -0.005 | [9] 0.044 | entinostat -0.023 | vorinostat 0.013 | citarinostat 0.019 | silmitasertib 0.008 | [10] -0.047 | [11] 0.006
active: bafetinib -1.01 | [8] -0.511

EXOC4 (UniProt Q96A65)
Chain of UniProt Q96A65 (Q96A65 whole entry, looked up): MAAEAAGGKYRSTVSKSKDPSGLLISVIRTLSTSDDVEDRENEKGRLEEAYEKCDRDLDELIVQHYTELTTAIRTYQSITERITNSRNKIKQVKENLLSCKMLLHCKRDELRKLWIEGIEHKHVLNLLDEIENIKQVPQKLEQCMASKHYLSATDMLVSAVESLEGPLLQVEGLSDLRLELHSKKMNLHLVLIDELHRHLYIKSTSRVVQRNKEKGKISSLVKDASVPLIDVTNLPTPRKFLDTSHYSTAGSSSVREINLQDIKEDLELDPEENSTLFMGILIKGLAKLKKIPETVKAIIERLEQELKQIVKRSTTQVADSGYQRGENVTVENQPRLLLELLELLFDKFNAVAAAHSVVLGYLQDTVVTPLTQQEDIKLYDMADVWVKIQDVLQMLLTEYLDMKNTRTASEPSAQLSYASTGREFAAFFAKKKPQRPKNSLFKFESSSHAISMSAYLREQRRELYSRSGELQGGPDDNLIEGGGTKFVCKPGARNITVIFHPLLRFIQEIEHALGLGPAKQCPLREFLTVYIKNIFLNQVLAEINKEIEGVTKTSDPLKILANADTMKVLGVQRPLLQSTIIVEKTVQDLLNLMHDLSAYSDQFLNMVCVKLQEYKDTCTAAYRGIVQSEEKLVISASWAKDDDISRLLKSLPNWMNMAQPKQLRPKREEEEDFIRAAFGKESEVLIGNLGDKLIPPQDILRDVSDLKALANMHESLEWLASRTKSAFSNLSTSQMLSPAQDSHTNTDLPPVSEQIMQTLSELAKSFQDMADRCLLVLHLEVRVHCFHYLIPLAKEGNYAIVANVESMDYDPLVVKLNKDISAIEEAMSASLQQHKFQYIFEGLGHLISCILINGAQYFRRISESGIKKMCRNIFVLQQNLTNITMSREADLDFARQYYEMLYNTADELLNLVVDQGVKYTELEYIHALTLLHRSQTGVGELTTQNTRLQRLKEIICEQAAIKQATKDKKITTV
inactive: bafetinib 0.012 | [1] 0.11 | nilotinib -0.068 | [2] -0.155 | dasatinib -0.15 | [3] -0.031 | [4] -0.026 | [5] 0.013 | tipifarnib -0.088 | mubritinib 0.078 | [6] 0.081 | [7] -0.216 | [8] -0.205 | [9] -0.051 | entinostat 0.078 | vorinostat 0.174 | citarinostat 0.16 | silmitasertib 0.091 | [10] 0.044 | [11] -0.094

DNAJC1 (UniProt Q96KC8)
inactive: bafetinib -0.185 | [1] -0.026 | nilotinib -0.035 | [2] 0.016 | dasatinib -0.064 | [3] 0.002 | [4] 0.028 | [5] 0.047 | tipifarnib 0.039 | mubritinib 0.041 | [6] 0.013 | [7] -0.055 | [8] -0.082 | [9] -0.08 | entinostat 0.042 | vorinostat 0.106 | citarinostat 0.017 | silmitasertib 0.01 | [10] -0.016 | [11] -0.083

DDB1 (UniProt Q16531)
Chain of UniProt Q16531 (Q16531 whole entry, looked up): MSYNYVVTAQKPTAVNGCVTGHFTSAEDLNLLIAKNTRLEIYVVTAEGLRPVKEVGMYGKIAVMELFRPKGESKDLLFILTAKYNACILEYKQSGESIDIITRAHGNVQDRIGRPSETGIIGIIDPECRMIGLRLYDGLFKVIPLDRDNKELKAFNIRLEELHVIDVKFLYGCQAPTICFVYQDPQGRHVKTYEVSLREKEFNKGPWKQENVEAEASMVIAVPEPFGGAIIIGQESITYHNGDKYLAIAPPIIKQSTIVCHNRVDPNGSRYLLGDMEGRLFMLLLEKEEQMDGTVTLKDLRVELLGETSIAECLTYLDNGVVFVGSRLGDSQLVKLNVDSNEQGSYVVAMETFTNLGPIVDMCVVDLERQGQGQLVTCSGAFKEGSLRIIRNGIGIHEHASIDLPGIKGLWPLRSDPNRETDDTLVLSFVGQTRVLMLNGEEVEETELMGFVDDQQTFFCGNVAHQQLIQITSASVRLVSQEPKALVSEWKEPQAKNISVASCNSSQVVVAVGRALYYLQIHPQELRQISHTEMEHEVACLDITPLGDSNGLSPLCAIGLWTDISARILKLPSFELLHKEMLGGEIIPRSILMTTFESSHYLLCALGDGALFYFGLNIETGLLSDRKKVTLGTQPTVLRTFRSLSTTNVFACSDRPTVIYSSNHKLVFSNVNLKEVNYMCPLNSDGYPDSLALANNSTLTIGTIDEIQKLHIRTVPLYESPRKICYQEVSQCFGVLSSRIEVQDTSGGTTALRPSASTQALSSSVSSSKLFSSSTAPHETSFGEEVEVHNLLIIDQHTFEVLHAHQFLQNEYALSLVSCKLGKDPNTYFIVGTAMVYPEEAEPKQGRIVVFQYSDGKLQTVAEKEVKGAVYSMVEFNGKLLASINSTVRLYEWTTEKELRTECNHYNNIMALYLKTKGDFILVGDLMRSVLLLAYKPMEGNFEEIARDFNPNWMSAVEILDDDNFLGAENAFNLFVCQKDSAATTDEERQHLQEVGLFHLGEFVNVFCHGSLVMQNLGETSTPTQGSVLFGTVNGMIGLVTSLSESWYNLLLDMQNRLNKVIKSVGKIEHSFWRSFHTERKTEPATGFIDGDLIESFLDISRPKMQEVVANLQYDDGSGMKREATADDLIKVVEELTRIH
inactive: bafetinib -0.019 | [1] -0.025 | nilotinib -0.004 | [2] 0.027 | dasatinib 0.046 | [3] -0.016 | [4] 0.011 | [5] -0.001 | tipifarnib -0.014 | mubritinib 0.023 | [6] 0.027 | [7] -0.025 | [8] -0.024 | [9] -0.004 | entinostat -0.022 | vorinostat -0.021 | citarinostat 0.02 | silmitasertib -0.002 | [10] -0.018 | [11] -0.03

DDX4 (UniProt Q9NQI0)
inactive: bafetinib 0.244 | [1] -0.511 | nilotinib -0.172 | [2] -0.187 | dasatinib 0.107 | [3] -0.068 | [4] -0.217 | [5] 0.052 | tipifarnib 0.268 | mubritinib -0.484 | [7] 0.01 | [8] 0.297 | [9] -0.35 | entinostat -0.405 | vorinostat -0.253 | citarinostat -0.146 | silmitasertib 0.171 | [10] -0.273 | [11] -0.194
active: [6] -1.13

DTWD2 (UniProt Q8NBA8)
inactive: bafetinib -0.023 | [1] -0.008 | nilotinib 0.065 | [2] -0.019 | dasatinib 0.126 | [3] 0.022 | [4] 0.215 | [5] 0.096 | tipifarnib -0.071 | mubritinib -0.087 | [6] 0.284 | [7] -0.03 | [8] -0.058 | [9] 0.068 | entinostat -0.079 | vorinostat 0 | citarinostat 0.152 | silmitasertib 0.089 | [10] 0.26 | [11] -0.123

FAF2 (UniProt Q96CS3)
inactive: bafetinib -0.058 | [1] -0.022 | nilotinib -0.042 | [2] -0.049 | dasatinib -0.075 | [3] 0 | [4] 0.017 | [5] -0.04 | tipifarnib -0.021 | mubritinib -0.011 | [6] -0.016 | [7] -0.038 | [8] -0.038 | [9] -0.027 | entinostat 0.021 | vorinostat 0.092 | citarinostat 0.015 | silmitasertib 0.007 | [10] -0.054 | [11] -0.018

EFCAB14 (UniProt O75071)
Chain of UniProt O75071 (O75071 whole entry, looked up): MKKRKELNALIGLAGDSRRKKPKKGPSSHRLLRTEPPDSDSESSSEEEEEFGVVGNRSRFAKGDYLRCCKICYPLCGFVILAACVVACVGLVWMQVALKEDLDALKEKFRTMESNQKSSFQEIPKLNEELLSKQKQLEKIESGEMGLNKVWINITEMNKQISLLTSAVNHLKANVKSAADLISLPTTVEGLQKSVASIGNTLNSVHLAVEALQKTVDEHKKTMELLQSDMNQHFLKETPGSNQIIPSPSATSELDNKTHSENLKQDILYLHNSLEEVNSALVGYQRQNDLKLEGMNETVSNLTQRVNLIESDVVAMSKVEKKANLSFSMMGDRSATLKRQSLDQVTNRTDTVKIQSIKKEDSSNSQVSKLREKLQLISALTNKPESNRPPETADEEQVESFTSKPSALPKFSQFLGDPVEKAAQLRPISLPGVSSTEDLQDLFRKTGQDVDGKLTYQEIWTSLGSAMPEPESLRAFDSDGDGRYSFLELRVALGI
inactive: bafetinib -0.008 | [1] -0.056 | nilotinib 0.084 | [2] 0.011 | dasatinib 0.075 | [3] 0.003 | [4] -0.123 | [5] -0.048 | tipifarnib -0.062 | mubritinib 0.081 | [6] 0.024 | [7] 0.218 | [8] -0.123 | [9] -0.006 | entinostat 0.007 | vorinostat -0.057 | citarinostat 0.181 | silmitasertib 0.022 | [10] -0.031 | [11] -0.075

DBN1 isoform 3 (UniProt Q16643)
Chain of UniProt Q16643 (Q16643 whole entry, looked up): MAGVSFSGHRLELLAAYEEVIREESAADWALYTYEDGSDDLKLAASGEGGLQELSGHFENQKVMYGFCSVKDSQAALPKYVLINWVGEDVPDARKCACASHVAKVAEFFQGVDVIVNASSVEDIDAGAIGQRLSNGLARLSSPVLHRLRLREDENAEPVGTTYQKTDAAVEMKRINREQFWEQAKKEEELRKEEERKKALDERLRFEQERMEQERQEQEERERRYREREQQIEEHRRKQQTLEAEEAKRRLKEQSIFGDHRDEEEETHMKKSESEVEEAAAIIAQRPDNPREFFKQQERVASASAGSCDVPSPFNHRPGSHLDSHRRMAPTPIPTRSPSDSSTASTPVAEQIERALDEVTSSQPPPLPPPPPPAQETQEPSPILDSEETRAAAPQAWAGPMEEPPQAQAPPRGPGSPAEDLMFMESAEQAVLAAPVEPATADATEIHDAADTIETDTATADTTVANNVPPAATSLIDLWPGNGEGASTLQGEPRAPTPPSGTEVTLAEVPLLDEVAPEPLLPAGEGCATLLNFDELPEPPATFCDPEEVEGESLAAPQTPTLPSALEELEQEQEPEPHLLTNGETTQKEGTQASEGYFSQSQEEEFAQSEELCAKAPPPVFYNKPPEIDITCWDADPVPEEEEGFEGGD
inactive: bafetinib -0.106 | [1] 0.032 | nilotinib -0.05 | [2] -0.043 | [3] -0.041 | [4] -0.22 | [5] -0.069 | tipifarnib 0.086 | mubritinib 0 | [6] 0.098 | [7] 0.027 | [8] -0.039 | [9] -0.003 | entinostat -0.036 | vorinostat 0.128 | citarinostat -0.032 | silmitasertib 0.066 | [10] -0.03 | [11] -0.053
active: dasatinib 0.264
